INHIBITION data for 106 compounds are collected here from ChEMBL document CHEMBL4513216, “Probing the Open Global Health Chemical Diversity Library for Multistage-Active Starting Points for Next-Generation Antimalarials” (ACS Infect Dis, 2020).

About 2,100 (3.2%) of roughly 65,000 compounds showed an effect of 50% or more. The median lay at about -52%. This excerpt belongs to a sample that is enriched for strong results.

The experiment deals with Plasmodium falciparum. Nature of the experiment: Screen against P. falciparum Asexual Blood Stage (ABS), at 5uM. The format is functional, Dd2. The settings on record: tested at 5 uM.
With `Cc1cccc(C)c1Nc1noc2c1CN(C(=O)c1cn(C)cn1)CC2`, the INHIBITION is on record as 88.3%. The result for `COc1ccc(CCN)cc1-c1ccc(C(N)=O)cc1` reads 10.7%; that for `Cc1ccc2c(n1)N(C)CCN(Cc1cnn(C)c1)C2`, -35.9%; that for `COCCN(Cc1ccccc1Cl)c1nc(CCN)nc2ccccc12`, 89.5%. Take `CS(=O)(=O)N1CCC(Nc2ccnc3ccc(Cl)cc23)CC1`: the INHIBITION stood at 88.6%. Take `Cc1cccnc1CCNC(=O)[C@@]12CNC[C@@H]1CN(S(C)(=O)=O)C2`: the INHIBITION is reported as -50.4%. As for `O=C1[C@@H]2CCN(C3CCC3)C[C@@H]2OCCN1Cc1ccncc1`, the INHIBITION is -35.3%. Consider `CN(Cc1cccc(O)c1)CC1CCCN(CCc2ccc(Cl)cc2)C1` (stereo unspecified), for which the INHIBITION stood at 83.5%.

For the compound `CC(C)NC(=O)[C@@H]1C[C@H]2NCC[C@H]2O1`, the INHIBITION is given as -104%.

Regarding `Cc1cc(N2CCC(NC(C)Cc3ccsc3)CC2)nc(C)n1` (stereo unspecified), the INHIBITION came to 85.8%. Turning to `O=C(Cc1ccccc1Cl)N1CCN(CC(O)COCCO)CC1` (stereo unspecified), the INHIBITION is 58%. To `CCCn1ccnc1CN1CCCC1c1ccccn1` (stereo unspecified) belongs 86.8%; to `COCCN1C(=O)CC[C@@H]2[C@@H]1CCN2Cc1c(C)noc1C`, -35.6%. For the compound `CCOCCN(C)C(=O)Nc1cccc2c1CCN(CC)C2`, the INHIBITION is -88.7%. Consider `CCN1CCC2(CCC1=O)CN(c1nccc(N)n1)CCN2C` (stereo unspecified), for which the INHIBITION is on record as -4.03%. The result for `CCN(Cc1c(F)cccc1Cl)c1cc(C2CCNCC2)nc(C)n1` reads 76.4%. The result for `CCOc1ccc(Br)cc1C1CCCCN1` (stereo unspecified) reads 78.2%; that for `COCCN1CCO[C@H]2[C@H](OCc3cccc(C)n3)CC[C@@H]21`, -74.3%. Take `COCCN(C)C[C@@H]1CCC[C@@H]2CN(Cc3ccc(OC)nc3)C[C@@H]21`: the INHIBITION is recorded as 79.6%. Turning to `Cc1noc(C)c1CN1CC[C@H]2OCC[C@@]2(C(=O)N(C)C)C1`, the INHIBITION amounted to -41.2%. To `Cn1c(CCN2CCN(c3ccc(O)cc3)CC2)nc2ccccc21` belongs -128%. For `Cc1[nH]c2ccc(CNC3CCN(Cc4ccccn4)CC3)cc2c1C`, the INHIBITION is given as 93.6%. In the case of `CCOC(=O)[C@@H]1[C@@H](c2ccccc2)CN2CCN(S(C)(=O)=O)C[C@H]12`, the INHIBITION is listed as -73.1%. Consider `CCOCC(O)CN1CCN(C(=O)Cc2cccc(Cl)c2)CC1` (stereo unspecified), for which the INHIBITION is recorded as -87.1%. The result for `COc1cc(F)ccc1C(C(=O)O)N(C)CCN1CCOCC1` (stereo unspecified) reads 80.7%. As to `O=C(NCc1ccccn1)[C@]12COC[C@H]1CN(Cc1ccsc1)C2`, the INHIBITION was -42.4%. The result for `CN(C)c1nccc(N2CCO[C@H]3CN(Cc4ccco4)C[C@H]32)n1` reads -22%; that for `Cc1cccc(CN2C[C@H](NS(C)(=O)=O)[C@@H]3OCCC[C@@H]32)n1`, -121%; that for `N#Cc1ccc(OC[C@]23COC[C@H]2CN(Cc2nccs2)C3)nc1`, -22.3%. For the compound `O=C1CC2(CCN(Cc3cccnc3)C2)CN1c1cncnc1` (stereo unspecified), the INHIBITION was -101%. On to `NC1CCCCN(Cc2cc(-c3ccccc3OC(F)(F)F)no2)C1` (stereo unspecified), for which the INHIBITION came to 71.1%. The result for `c1cnc(N2CCCC3(CCN(Cc4cccs4)C3)C2)nc1` (stereo unspecified) reads 40.4%. Take `COc1cccc(CN(C)C(C)c2ccco2)c1OCCn1ccnc1` (stereo unspecified): the INHIBITION was 71.8%.

In the case of `N#Cc1cnc2ccccc2c1N1CCNCC1`, the INHIBITION was -3.53%. For the compound `O[C@@]1(c2ccccn2)CC[C@H]2CN(Cc3cccc(Cl)c3Cl)C[C@H]21`, the INHIBITION is listed as 39.6%. With `CCNCCc1nc2cc(F)ccc2[nH]1`, the INHIBITION was -115%. With `Cc1nnc([C@@H]2C[C@H]3CN(C4CCC4)C[C@H]3O2)[nH]1`, the INHIBITION was -81.6%. With `NCC1Cc2cc(-c3nccc(N4CCC(O)CC4)n3)cc(F)c2O1` (stereo unspecified), the INHIBITION was 83.1%. Turning to `O=C1[C@H]2CN(Cc3ccncc3)C[C@H]2CN1c1ccsc1`, the INHIBITION is given as -92.9%.

In the case of `Cc1ccccc1C1(CN)CCOCC1`, the INHIBITION was determined as 36.4%. Regarding `Cn1cc(CN2CCC3(CC2)C(=O)Nc2ccccc23)cn1`, the INHIBITION is given as -74.2%. For the compound `Fc1cnc(N2CCCC3(CN(Cc4cccs4)CCO3)C2)nc1` (stereo unspecified), the INHIBITION is on record as -78.4%. Consider `CC(C)c1nccc([C@@H]2C[C@@H]3CCN(Cc4ccoc4)C[C@H]3O2)n1`, for which the INHIBITION was -35%.

Turning to `COc1ccccc1C1CNC(=O)c2nc(-c3ncc[nH]3)[nH]c2C1` (stereo unspecified), the INHIBITION is listed as 89.1%.

`CCN1C[C@@H]2[C@@H](OC)CCN(C(=O)Cc3ccsc3)[C@@H]2C1`: the INHIBITION is 60%. `Cc1cccc(NC(=O)N2CCC(CO)(Nc3ccccc3)CC2)c1`: the INHIBITION was -38.235%.

On to `Cc1cccc(CN2CC3C[C@]3(NC(=O)c3cccc(F)c3)C2)n1` (stereo partly specified), for which the INHIBITION is given as -65.9%. As to `Cc1ccc(NC(=O)N2CCC(CO)(Nc3ccccc3)CC2)cc1`, the INHIBITION is -31.275%.

For the compound `CC(C)N1CCC2(CCCNC2)C1=O` (stereo unspecified), the INHIBITION came to 25.4%. The result for `O=C(O)CN1CCC(F)(F)C2(CCN(c3ccccn3)C2)C1` (stereo unspecified) reads -77.3%; that for `O=C1NC[C@H]2CN(Cc3ccnc4ccccc34)CCN12`, -11.8%. Turning to `CCCC(=O)N1CCC2(CC1)OCCO2`, the INHIBITION was -40.8%. The result for `CC(C)Nc1nc2c(c(NC3CC3)n1)CN(C(=O)Cc1ccsc1)CC2` reads 75.6%. `Clc1ccc(-n2nnnc2C2(NCc3ccco3)CCCCC2)cc1`: the INHIBITION was 5.42%. In the case of `CC(C)N(C)C(=O)C1CCC2(CCNCC2)O1` (stereo unspecified), the INHIBITION is listed as -214%. Take `CC(C1CCN(Cc2c(Cl)ccc(O)c2Cl)CC1)N1CCN(C)CC1` (stereo unspecified): the INHIBITION came out at 87.2%. For the compound `O=C(c1ccncc1)N1CCN2C[C@H](Oc3cccnc3)C[C@H]2C1`, the INHIBITION is reported as -77%. Take `COCCN1C[C@@H]2CC[C@H]1CN(Cc1ccc3ccccc3n1)C2`: the INHIBITION came out at 21.2%.

For the compound `O=C1N(CCCc2ccccc2)CCCC1(O)CNCC1CCCCC1` (stereo unspecified), the INHIBITION is on record as 72.4%.

As to `O=C(CN1CCCC(c2ccn[nH]2)C1)Nc1nc2c(s1)CCCC2` (stereo unspecified), the INHIBITION is 86.1%.

Regarding `O=C(Cc1ccc(F)cc1)N1CCN(CC(O)C2CC2)CC1` (stereo unspecified), the INHIBITION is reported as 1.79%. Consider `c1cncc(O[C@H]2CC[C@H]3[C@H]2OCCN3C2CCC2)c1`, for which the INHIBITION was -27.2%.

As to `COc1ccccc1C1(CNCc2ccc(C#N)cc2)CCOCC1`, the INHIBITION is 76.6%. In the case of `Cc1ccc2c(c1)C(N(C)C)CC21CCN(CCO)CC1` (stereo unspecified), the INHIBITION is 74.8%. The result for `Cc1ccc(CN2CCC3(CCN(S(=O)(=O)c4ccccc4)C3)C2)o1` (stereo unspecified) reads 79.6%; that for `CCC(NCc1ccccc1Cl)c1ccccc1OCC(=O)NC` (stereo unspecified), 74.7%.

Regarding `Cc1noc([C@@H]2C[C@H]3CN(Cc4cc(C)on4)C[C@H]3O2)n1`, the INHIBITION is -92.2%.

Consider `CC1COC2(CCN(C(=O)c3ncoc3C(C)C)CC2)O1` (stereo unspecified), for which the INHIBITION is listed as -69.9%. Turning to `CC(=O)c1cc(C(=O)N2CC[C@H]3CC[C@@H](C2)N3C)c(=O)[nH]c1C`, the INHIBITION was -102%. `O=C(c1cc2cc(F)ccc2[nH]1)N1CCC(Nc2ccc(F)cc2)CC1`: the INHIBITION stood at -1.01%.

Take `O=C1CO[C@H]2CN(C3CCOCC3)C[C@H]2N1Cc1ccncc1`: the INHIBITION was -53.2%. Consider `Cc1cc(CN2C[C@@H]3COC[C@]3(CNS(C)(=O)=O)C2)no1`, for which the INHIBITION was -20.4%. In the case of `CCOCCNC1(c2ccc(Cl)cc2)CCOCC1`, the INHIBITION came out at 27.1%. For the compound `Cc1noc(C)c1CN1CC[C@@H]2O[C@H](COCC(C)C)CC[C@@H]21`, the INHIBITION is -31.3%.

Take `Cc1cc(N2CCN3CCCCC3C2)n2nc(C)c(C)c2n1` (stereo unspecified): the INHIBITION is reported as -76.1%. Regarding `C[C@H](N)Cn1nc(-c2cccs2)oc1=O`, the INHIBITION is on record as -106%.

Consider `c1csc(CN2C[C@@H]3COC[C@]3(COCc3ccncc3)C2)c1`, for which the INHIBITION is -42.6%.

For the compound `Cc1cccc(OC(C)C(=O)NCC2(N(C)C)CCCC2)c1` (stereo unspecified), the INHIBITION is recorded as 81.4%. For `c1ccc(CN2CC[C@H]3CO[C@H](CNc4ncccn4)[C@H]3C2)cc1`, the INHIBITION came to -6.23%. Consider `CC(C)=CCN1C[C@@H]2CC[C@H]1CN(S(=O)(=O)c1cccnc1)C2`, for which the INHIBITION came out at -10.7%.

`CCC12CN3CC(C)(CN(C1)C3c1[nH]c(=O)[nH]c(=O)c1C)C2=O` (stereo unspecified): the INHIBITION was -51.4%. Turning to `Cc1cc(C)c(CNCC(O)c2ccc(F)c(F)c2)c(C)c1` (stereo unspecified), the INHIBITION came to 93%. On to `CC(=O)Nc1cccc(-c2ccccc2CCN)c1`, for which the INHIBITION was -108%. `O=C1[C@H]2CN(C3CCOCC3)C[C@H]2CN1Cc1ccncc1`: the INHIBITION amounted to -33.5%.

As to `CC(C)(C)NC(=O)CNc1ccc(C#N)c(C(F)(F)F)c1`, the INHIBITION is given as -31.3%.

For `Cc1nn(C2CCCC2)c2c1C(c1ccc3c(c1)OCO3)SCC(=O)N2` (stereo unspecified), the INHIBITION was determined as 6.36%. For `Cc1ccc(CN2CC[C@@H]3[C@H]2CCC(=O)N3Cc2ccncc2)s1`, the INHIBITION is given as -6.15%. As to `CCC[C@H]1CN(c2nc(CO)cs2)C[C@@H]1NC(=O)C1(COC)CC1`, the INHIBITION is reported as 71.7%. Consider `CCN(C)C[C@@H]1CN(S(=O)(=O)c2cccc(Cl)c2)C[C@@H]1CO`, for which the INHIBITION is 75.3%. Consider `c1cncc(N2CCCC3(CCN(CCN4CCCC4)CC3)C2)c1`, for which the INHIBITION came out at 92%. To `CN(C)CCCn1ccnc1C1CCCN(c2ncc(Cl)cc2F)C1` (stereo unspecified) belongs 84.4%; to `O=C1CSC(c2ccc(F)c(Cl)c2)c2c(n(C3CCOCC3)[nH]c2=O)N1` (stereo unspecified), -35.3%. To `Cc1nn(CCNC(C)Cn2cncn2)c(C)c1Cl` (stereo unspecified) belongs -44.7%; to `CCOc1ccc(CNCCCn2ccnc2)cc1Cl`, 87.7%. As to `O=c1[nH]cnc2[nH]c(N3CCNCC3)nc12`, the INHIBITION is -168%. Regarding `O=C(C1CCCCC1)N1CC2(CCNCC2)C1`, the INHIBITION is -23.1%. In the case of `Cc1nn(C)c(N(C)C)c1CNC(C)Cc1c(F)cccc1F` (stereo unspecified), the INHIBITION is recorded as -5.23%. Consider `Cc1c(CC(=O)N2CCN(CC(F)(F)F)CC2)nnn1-c1ccccc1`, for which the INHIBITION is -74%.

With `CN(Cc1ccco1)[C@@H]1CN(Cc2cccnc2)[C@@H]2CCCO[C@H]12`, the INHIBITION is -40.9%.

As for `CN(c1ncnc2ccccc12)C1CCCN(c2cccnn2)C1` (stereo unspecified), the INHIBITION worked out at 74.4%. As for `Cc1ccc(CN2C[C@@H]3[C@@H](C2)OCC(=O)N3Cc2ccncc2)s1`, the INHIBITION came to 3.28%. Consider `COCCn1cc(C(=O)NCCS(N)(=O)=O)c2ccccc21`, for which the INHIBITION is -110%. For `CC1(C)CC2(CCO1)NC(=O)c1cc(Br)ccc1-n1nnnc12` (stereo unspecified), the INHIBITION is given as -59.6%.

In the case of `COCCN1CC[C@@H]2CN(Cc3cccnc3OC)C[C@@H]2C1`, the INHIBITION is reported as -68%. In the case of `CCCN1CCN(C(=O)c2cnccc2C)[C@H]2CS(=O)(=O)C[C@H]21`, the INHIBITION is reported as -12.9%. Turning to `CN1CCC(c2cncc(Cl)n2)CC1`, the INHIBITION is listed as -28.5%.
